PubChem BioAssay (Tox21)
Results filed as inconclusive are left out. A call without a number means that no potency is given here. The source made the active and inactive calls. The call rests on the fitted dose curve; in most records, active means well fitted activation curve with a large enough effect in the signal ratio in the repeat runs, with a control signal flat (not every such curve was filed as active); inconclusive means weak or mixed curves; inactive means flat fitted curve, though single readings scatter; the % refers to the signal ratio.

Assay: qHTS assay for small molecule activators of the heat shock response signaling pathway (AID 743210)
Conditions: HeLa HSE-bla reporter, beta-lactamase ratio, 5 h; series mostly up to 62.6 µM
Text: U.S. Tox21 Program National Center for Advancing Translational Sciences [NCATS] NIH Chemical Genomics Center [NCGC] U.S. Environmental Protection Agency [EPA] National Institutes of Environmental Health Sciences [NIEHS] National Toxicology Program [NTP] U.S. Food and Drug Administration [FDA] Tox21 Assay Overview: Various chemicals, environmental and physiological stress conditions may lead to the activation of heat shock response/ unfolded protein response (HSR/UPR). There are three heat shock transcription factors (HSFs) (HSF-1, -2, and -4) mediating transcriptional regulation of the human HSR. To identify the compounds that activate HSR signaling, HSE-bla HeLa cell line (Invitrogen, Carlsbad, CA, USA) containing a beta-lactamase reporter gene under the control of the heat shock response elements was used to screen the Tox21 10K compound library.
Tox21 Assay Protocol Summary: The CellSensor HSE-bla HeLa cells (Invitrogen, Carlsbad, CA, USA) were dispensed at 1500 cells/6uL/well into 1536-well black wall/clear bottom plates using a Multidrop combi (Thermo Fisher Scientific, Waltham, MA) dispenser. After the assay plates were incubated at 37 C and 5% CO2 overnight, 23 nL of compounds dissolved in DMSO, positive controls or DMSO only was transferred to the assay plate by a Pintool station (Kalypsys, San Diego, CA). The plates were incubated at 37 C for 5 h. After 1 uL of LiveBLAzerTM B/G FRET substrate was added using a Flying Reagent Dispenser (Beckman Coulter, Indianapolis, IN, USA), the plates were incubated at room temperature for 2.5 h, and fluorescence intensity was measured by an Envision plate reader (PerkinElmer, Shelton, CT).

Structure (SMILES) | Potency
COC(=O)CCCCC(=O)OC | inactive
CCN(CC)CCNC(=O)c1ccc(N)cc1 | inactive
Cc1ccccc1C=O | inactive
COc1cc(NC(=O)CC(C)=O)c(OC)cc1Cl | inactive
CCCCCCCC(=O)O | inactive
CC(COCC(C)OC(=O)c1ccccc1)OC(=O)c1ccccc1 (stereo not given) | inactive
CC(C)(C)NC[C@H](O)COc1nsnc1N1CCOCC1 | inactive
Cc1cc(CC(=O)O)n(C)c1C(=O)c1ccc(Cl)cc1 | inactive
CC(C)=CCC/C(C)=C/C=O | inactive
Cc1ccc(Cl)cc1 | inactive
COc1ccc(N)c(OC)c1 | inactive
CCCOCC(C)O (stereo not given) | inactive
O=[N+]([O-])c1ccccc1C(F)(F)F | inactive
CCCCCCCCC(=O)O | inactive
Cc1nnc(NS(=O)(=O)c2ccc(N)cc2)s1 | inactive
CC(=O)OC(C)(C)C1CC=C(C)CC1 (stereo not given) | inactive
COC(=O)OC | inactive
C=CC(C)(C)C | inactive
O=C(c1ccccc1)c1ccc(O)c(O)c1O | inactive
OB(O)O | inactive

Structure (SMILES) | Potency
CC(O)CNCC(C)O (stereo not given) | inactive
O=Cc1ccc(CO)o1 | inactive
O=c1n(CCCN2CCN(c3cccc(Cl)c3)CC2)nc2ccccn12 | inactive
Cc1ccc(C(C)C)cc1 | inactive
NC(=O)NC(N)=O | inactive
COc1ccccc1[N+](=O)[O-] | inactive
Oc1ccc(Cc2ccccc2O)cc1 | inactive
CCCCCC(C)=O | inactive
O=C(Cl)c1ccc(C(=O)Cl)cc1 | inactive
Nc1cccc(C(F)(F)F)c1 | inactive
O=C1OC(=O)c2c(Cl)c(Cl)c(Cl)c(Cl)c21 | inactive
NC1CCCCC1N (stereo not given) | inactive
CC(CN1c2ccccc2Sc2ccccc21)N(C)C (stereo not given) | inactive
CCOC(=O)CC(=O)OCC | inactive
CC/C(C)=N/O | inactive
CC(=O)OC/C=C(\C)CCC=C(C)C | inactive
COC(=O)/C=C\C(=O)OC | inactive
NC(=O)c1ncn([C@@H]2O[C@H](CO)[C@@H](O)[C@H]2O)n1 | inactive
CC(=O)OC[C@H]1O[C@@](COC(C)=O)(O[C@H]2O[C@H](COC(C)=O)[C@@H](OC(C)=O)[C@H](OC(C)=O)[C@H]2OC(C)=O)[C@@H](OC(C)=O)[C@@H]1OC(C)=O | inactive
COc1c(Cl)ccc(Cl)c1C(=O)O | inactive
